# Hits are enriched below; roughly 7% of the tested compounds scored in any of these assays.
# AHR act: activates the human aryl hydrocarbon receptor; P35869; AHR-responsive luciferase reporter cells, luminescence; activation, % at 5 µM; 320,000 tested, 2.5% active; in the data active means activation above about 47%;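 further: 0% = vehicle wells and 100% = reference agonist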
# GRIN3A LBD mod: modulates the human NR3A ligand-binding domain. NR3A LBD differential scanning fluorimetry, Tm shift; 0% = protein alone, 100% = glycine-bound protein. Tm shift relative to glycine control, % at 25 µM. 340,000 tested, 2.5% active. AID 1259313;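 active means melting temperature shift of at least 10% of the positive control shift, at one fixed dose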
# rCAG binder: molecules binding r(CAG) RNA repeats | r(CAG) RNA repeat, TO-PRO-1 dye displacement fluorescence | inhibition, % at 3 µM | 370,000 tested, 1.3% active | AID 651821;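 active means inhibition above the plate cutoff, the mean of all test compounds on that plate plus 3 SD, cut at about 35% in these data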;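 further: 0% = DMSO alone and 100% = 100 µM mitoxantrone as full dye displacement; higher means more dye released from RNA so lower well fluorescence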
# ADAM17 inh: inhibitors of human ADAM17 | P78536 | recombinant ADAM17, EDANS/DABCYL FRET peptide cleavage | inhibition, % at 6.95 µM | 370,000 tested, 0.83% active | AID 720648;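 active means inhibition above the mean of compounds lying between control limits plus 3 SD, set per campaign, cut at about 8.5% in these data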;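 further: 0% = DMSO-only wells as the low control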
# KLK7 zymogen act: proKLK7 (human) activation, primary screen; P49862; purified proKLK7, EDANS-DABCYL substrate fluorescence; 100% is mature enzyme control, 0% vehicle; activation, % at 7 µM; 370,000 tested, 0.9% active; AID 652039;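 active means activation above the mean of all tested compounds plus 3 SD, computed per campaign excluding outliers beyond control limits, cut at about 13% in these data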
# Target sequence (P49862 whole entry, looked up): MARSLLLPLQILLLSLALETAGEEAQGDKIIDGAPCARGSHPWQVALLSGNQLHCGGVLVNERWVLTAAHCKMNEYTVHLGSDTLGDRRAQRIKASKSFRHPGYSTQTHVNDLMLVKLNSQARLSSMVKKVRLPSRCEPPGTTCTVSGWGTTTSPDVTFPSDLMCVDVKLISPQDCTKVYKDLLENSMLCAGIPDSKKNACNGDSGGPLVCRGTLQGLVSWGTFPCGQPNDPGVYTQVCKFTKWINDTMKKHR
# ADAM10 inh: ADAM10 inhibition, QFRET primary screen; O14672; recombinant ADAM10, EDANS/DABCYL FRET peptide cleavage, 3 h; inhibition, % at 7 µM; 370,000 tested, 0.62% active; AID 720582;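 active means inhibition above a per-campaign cutoff equal to the mean of compounds falling between control-based bounds plus 3 SD, cut at about 20% in these data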;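 further: 0% = DMSO wells while the 100% control is not disclosed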
# Starred values were filed as active, the others as inactive; i = inactive; . = not tested or not shown.
SMILES,AHR act,GRIN3A LBD mod,rCAG binder,ADAM17 inh,KLK7 zymogen act,ADAM10 inh
O=C(O)c1ccc(S(=O)(=O)N(Cc2cccs2)CC2CCCO2)cc1 (configuration not stated),0,0,-1,-4,0,12
Clc1ccc(Nc2ccc(NCc3ccccc3)nn2)cc1,8,24*,7,8,0,5
C(=N\Nc1nc(-c2ccccc2)cs1)/c1ccncc1,60*,-16,6,-5,0,-13
COc1ccccc1OCc1cc(C(=O)N(C)CCC2CCCCO2)no1 (configuration not stated),53*,-1,-5,-1,-1,-3
C[C@H]1Cn2cnc(C(=O)N3CCN(c4ccccc4)CC3)c2C(=O)N1,.,.,6,1,1,-8
Cc1csc(=O)n1CCC(=O)NCc1ccc(F)cc1,-1,1,-2,-1,0,-6
Cc1ccc(C)c(/C=N/n2cc(-c3ccccc3)[nH]c2=S)c1,62*,-5,5,-11,-1,-26
COC(=O)[C@]12C[C@H](CC(=O)NCc3ccc(C)o3)C(=O)N(CCc3ccc(OC)c(OC)c3)C1=C[C@H](C1CCCC1)O[C@@H]2C,.,.,3,6,0,4
O=C(NCc1cccnc1)c1cc(Cl)ccc1[N+](=O)[O-],74*,1,0,-1,1,-2
COc1ccccc1NC(=O)c1sc2nc(C)cc(C)c2c1N,50*,-1,2,-6,0,-16
C[C@@H]1COc2cc(Br)ccc2S(=O)(=O)N1Cc1cn(Cc2ccc(Cl)cc2)nn1,.,.,4,-1,0,1
Cc1ccc(/C=N/n2c(-c3ccccc3)n[nH]c2=S)cc1,6,1,18,-2,0,3
CC1CCCC(NC(=O)c2ccc3c(c2)OCO3)C1C (configuration not stated),70*,2,-3,-3,0,0
Cc1ccc(CNC(=S)Nc2ccc(C)c([N+](=O)[O-])c2)cc1,4,11*,8,5,0,5
C(=NNc1ccc2ccccc2n1)c1ccccn1,.,.,0,1,-1,-15
C[C@@H]1CCN(C2CC2)S(=O)(=O)c2c(cccc2N2CC[C@H](O)C2)O1,.,.,2,-4,0,-1
O=C(Cn1cnc2ccccc2c1=O)Nc1ccc(S(=O)(=O)N2CCOCC2)cc1,47*,0,8,0,0,-4
CC(C)NC(=O)N(C)C[C@H]1Oc2ccc(NC(=O)Nc3ccccc3)cc2C(=O)N([C@H](C)CO)C[C@@H]1C,0,-2,-3,0,1,-6
COc1ccc(C/C(N)=N/OC(=O)COc2ccccc2C)cc1,-1,11*,-2,2,-3,15
COc1ccc(Cl)cc1Nc1ncnc2sc(C)c(S(=O)(=O)N3CCC(C)CC3)c12,2,10*,2,1,0,1
O=[N+]([O-])c1ccc(CSc2nnc(-c3cccc(Cl)c3)n2Cc2ccco2)cc1,.,.,6,5,0,7
O=C1NC(=O)/C(=C/c2cccc3ccccc23)S1,1,-14,24,-2,0,5
Cc1ccc(NC(=O)c2nc[nH]c2C(=O)NCCCCNC(=O)c2[nH]cnc2C(=O)Nc2ccc(C)cc2)cc1,-1,13*,2,-1,0,-9
Cc1ccc(/C=N/Nc2cccc3cccnc23)c(O)c1,60*,10*,5,-7,0,-12
CCCCN(CCCC)CC(O)c1cc(Cl)cc2c1-c1ccc(Cl)cc1/C2=C/c1ccc(Cl)cc1 (configuration not stated),.,.,19,6,-1,5
SMILES,AHR act,GRIN3A LBD mod,rCAG binder,ADAM17 inh,KLK7 zymogen act,ADAM10 inh
COc1ccc(C(=O)N/N=C\c2ccc(OC)c(COc3ccccc3Br)c2)c(OC)c1,48*,3,14,0,-17,2
Cc1cc(C)nc(NC(=O)/C=C/c2cccs2)c1,0,2,-5,-5,-2,-25
CCCCCCCC/C=C\CCCCCCCC(=O)O,-2,3,26,-1,2,3
COC(=O)c1cc2occc2n1CC(=O)Nc1cc(OC)cc(OC)c1,2,11*,3,0,1,0
O=C1OC(c2ccccc2)=N/C1=C\C=C\c1ccco1,2,20*,5,-1,1,-6
CC(=O)Nc1ccc(S(=O)(=O)NC2(C(F)(F)F)NC(=O)N(c3ccc(C)cc3)C2=O)cc1 (configuration not stated),1,10*,4,1,0,0
CC(C)c1ccc(NC(=O)C(c2ccc3c(c2)OCO3)N2CCCCC2)cc1 (configuration not stated),1,-3,-1,1,0,-6
Cn1cccc1/C=C1\SC(=S)N(NC(=O)c2cccc(Cl)c2)C1=O,-1,13*,11,4,0,7
Cc1ccc(OCCSc2nc(NC(C)C)nc(NC(C)C)n2)cc1,4,23*,-4,6,0,18
N/C(=N\OC(=O)c1ccccc1Cl)c1ccccc1,54*,2,4,0,0,7
CCCN(CC(=O)Nc1ccc(C(N)=O)cc1)CC(=O)Nc1ccc(F)c(F)c1F,9,-1,-2,-2,-1,0
C[C@H](c1ccccc1)N1C[C@@H](COCc2ccccc2)Oc2cccc(Oc3ccc(F)cc3)c2S1(=O)=O,.,.,8,0,0,2
C[C@H](CO)N1C[C@H](C)[C@@H](CN(C)S(=O)(=O)c2ccc(F)cc2)Oc2c(NS(=O)(=O)c3ccc(F)cc3)cccc2C1=O,-1,1,14,-5,1,-7
COC(=O)Cc1nnn2c1CC(OC)c1ccccc1-2 (configuration not stated),.,.,3,1,0,0
COC(=O)[C@]12C[C@H](CC(=O)NCCCN3CCCC3=O)C(=O)N(Cc3ccco3)C1=C[C@H](COCc1ccccc1)O[C@@H]2C,.,.,7,-3,0,5
Cc1nc2ccc(NC(=O)c3ccco3)cc2nc1C,10,4,-1,-6,0,-25
O=[N+]([O-])c1cc(C(F)(F)F)cc([N+](=O)[O-])c1NCCNC(=S)Nc1cccc(F)c1,3,17*,15,1,0,5
O=C1CNC(=O)c2c(nc3n2CCC3)N1,0,11*,-1,3,0,4
Cc1cc(C)c2c(-n3cccc3)c(C(=O)NNS(=O)(=O)c3ccc(Cl)cc3)sc2n1,5,-11,35*,6,1,5
COc1ccc2oc(C)c(C(=O)c3ccccc3)c2c1,-3,-1,-2,1,0,2
COc1ccc(C(=O)Nc2nc(CC(=O)NCCc3ccccc3)cs2)cc1,48*,-10,-9,2,1,-6
O=S1(=O)c2ccc(N3CCC[C@@H]3CO)cc2O[C@H]2CCN1C2,.,.,4,-12,0,-19
O=C(CSc1nnc(-c2ccccc2Cl)o1)Nc1ccccn1,2,0,-3,1,0,6
CN(c1ccccc1C(=O)O)S(=O)(=O)c1ccc2c3c(cccc13)C(=O)N2,4,-2,13,-21,0,-62

# Bioassay records deposited in PubChem by several laboratories.
